Reference: PubChem BioAssay AID1159580 (chemical genetic matrix, 2015)
Values joined by “and” are separate entries in the source; they are usually repeats but may differ in a detail not shown here. Equal values may be shown once. Screen size: about 5,500 compounds; about 2,000 (36%) were called active. Another 18% or so got no clear call; they are omitted. Rule as the data show it: active = normalized growth mostly below about 0.91 (no sharp cut-off); inconclusive = no clear call, values can overlap the other calls; inactive = mostly above about 0.92. This is one part of the list.

Assay: chemical genetic growth profiling, strain panel (AID 1159580);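 also: tested at 20 µM; growth read once vehicle control cultures reached saturation at 30 °C; 1 = growth at the plate median or of vehicle wells; lower values mean less growth of the strain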
Conditions: S. cerevisiae deletion strains, growth OD
[1] = locus YAL013W, strain DEP1, stronger effect = lower value
[2] = locus YBR229C, strain ROT2, stronger effect = lower value
[3] = locus YCL061C, strain MRC1, stronger effect = lower value
[4] = locus YDL101C, strain DUN1, stronger effect = lower value
[5] = locus YDR150W, strain NUM1, stronger effect = lower value
[6] = locus YEL061C, strain CIN8, stronger effect = lower value
[7] = locus YGR078C, strain PAC10, stronger effect = lower value
[8] = locus YHR030C, strain SLT2, stronger effect = lower value
[9] = locus YHR087W, strain rtc3, stronger effect = lower value
[10] = locus YJR043C, strain POL32, stronger effect = lower value
[11] = locus YJR075W, strain HOC1, stronger effect = lower value
[12] = locus YLR039C, strain RIC1, stronger effect = lower value
[13] = locus YLR058C, strain SHM2 (second series), stronger effect = lower value
[14] = locus YLR085C, strain ARP6, stronger effect = lower value
[15] = locus YLR262C, strain YPT6, stronger effect = lower value
[16] = locus YML094W, strain GIM5, stronger effect = lower value
[17] = locus YMR219W, strain ESC1, stronger effect = lower value
[18] = locus YMR263W, strain SAP30, stronger effect = lower value
[19] = locus YNL153C, strain GIM3, stronger effect = lower value
[20] = locus YNL298W, strain CLA4 (second series), stronger effect = lower value
[21] = locus YNL322C, strain KRE1, stronger effect = lower value
[22] = locus YNR030W, strain Alg12, stronger effect = lower value
[23] = locus YPL055C, strain LGE1, stronger effect = lower value
[24] = locus YPL241C, strain CIN2, stronger effect = lower value
[25] = locus YPR135W, strain CTF4, stronger effect = lower value

Measured: normalized growth

OC1(C(F)(F)F)CC(c2ccc3ccccc3c2)=NN1 (centres undefined)
active: [1] 0.205 | locus YAR019C, strain CDC15, stronger effect = lower value 0.155 | locus YBL105C, strain PKC1, stronger effect = lower value 0.336 | locus YBR135W, strain CKS1, stronger effect = lower value 0.263 | locus YBR136W, strain MEC1, stronger effect = lower value 0.339 | locus YBR160W, strain CDC28, stronger effect = lower value 0.367 | [2] 0.223 | [3] 0.19 | locus YDL017W, strain CDC7, stronger effect = lower value 0.373 | locus YDL028C, strain MPS1, stronger effect = lower value 0.402 | [4] 0.215 and 0.164 | locus YDL108W, strain KIN28, stronger effect = lower value 0.392 | locus YDL132W, strain cdc53, stronger effect = lower value 0.234 | locus YDL214C, strain PRR2, stronger effect = lower value 0.224 | locus YDR052C, strain DBF4, stronger effect = lower value 0.302 | locus YDR054C, strain cdc34, stronger effect = lower value 0.233 | [5] 0.397 | locus YDR226W, strain ADK1, stronger effect = lower value 0.278 | locus YDR477W, strain SNF1, stronger effect = lower value 0.146 | [6] 0.146 | locus YER123W, strain YCK3, stronger effect = lower value 0.181 | locus YER133W, strain GLC7, stronger effect = lower value 0.135 | locus YFL009W, strain cdc4, stronger effect = lower value 0.17 | locus YFL029C, strain CAK1, stronger effect = lower value 0.16 | locus YFR003C, strain YPI1, stronger effect = lower value 0.405 | locus YFR019W, strain FAB1, stronger effect = lower value 0.376 | locus YFR028C, strain CDC14, stronger effect = lower value 0.226 | locus YGR040W, strain KSS1, stronger effect = lower value 0.135 | locus YGR052W, strain FMP48, stronger effect = lower value 0.15 | [7] 0.213 | locus YGR092W, strain DBF2, stronger effect = lower value 0.198 | [8] 0.0763 and 0.104 | locus YHR079C, strain IRE1, stronger effect = lower value 0.125 | locus YHR082C, strain KSP1, stronger effect = lower value 0.141 | [9] 0.442 | locus YHR205W, strain SCH9, stronger effect = lower value 0.138 | locus YIL147C, strain SLN1, stronger effect = lower value 0.322 | locus YJL095W, strain BCK1, stronger effect = lower value 0.115 | locus YJL128C, strain PBS2, stronger effect = lower value 0.386 | locus YJL157C, strain FAR1, stronger effect = lower value 0.301 | locus YJR016C, strain ILV3, stronger effect = lower value 0.162 | [10] 0.245 | locus YJR066W, strain TOR1 (second series), stronger effect = lower value 0.192 | locus YJR066W, strain TOR1, stronger effect = lower value 0.125 | [11] 0.298 | locus YKL048C, strain ELM1, stronger effect = lower value 0.285 | locus YKL067W, strain YNK1, stronger effect = lower value 0.279 | locus YKL101W, strain HSL1, stronger effect = lower value 0.251 | locus YKL190W, strain CNB1, stronger effect = lower value 0.0734 | locus YKL193C, strain SDS22, stronger effect = lower value 0.161 | locus YKL203C, strain TOR2, stronger effect = lower value 0.13 | [12] 0.13 | [13] 0.274 | [14] 0.0695 | locus YLR113W, strain HOG1, stronger effect = lower value 0.15 | locus YLR133W, strain CKI1, stronger effect = lower value 0.27 | [15] 0.12 | locus YLR403W, strain SFP1, stronger effect = lower value 0.0326 | locus YML070W, strain DAK1, stronger effect = lower value 0.211 | [16] 0.192 | locus YMR001C, strain CDC5, stronger effect = lower value 0.151 | locus YMR205C, strain PFK2 (second series), stronger effect = lower value 0.218 | [17] 0.258 | [18] 0.298 | locus YMR277W, strain FCP1, stronger effect = lower value 0.172 | locus YMR307W, strain GAS1, stronger effect = lower value 0.13 | locus YNL006W, strain LST8, stronger effect = lower value 0.2 | locus YNL020C, strain ARK1, stronger effect = lower value 0.257 | [19] 0.239 | locus YNL161W, strain CBK1, stronger effect = lower value 0.211 | locus YNL183C, strain NPR1, stronger effect = lower value 0.115 | locus YNL207W, strain RIO2, stronger effect = lower value 0.195 | locus YNL222W, strain SSU72, stronger effect = lower value 0.225 | [20] 0.0831 | locus YNL307C, strain MCK1 (second series), stronger effect = lower value 0.228 | [21] 0.571 | [22] 0.108 | locus YOL006C, strain TOP1, stronger effect = lower value 0.1 | locus YOL078W, strain AVO1, stronger effect = lower value 0.186 | locus YOL136C, strain PFK27, stronger effect = lower value 0.211 | locus YOR061W, strain CKA2, stronger effect = lower value 0.43 | locus YOR119C, strain RIO1, stronger effect = lower value 0.129 | locus YOR231W, strain MKK1, stronger effect = lower value 0.132 | locus YOR329C, strain SCD5, stronger effect = lower value 0.203 | locus YPL031C, strain PHO85, stronger effect = lower value 0.126 | [23] 0.157 | locus YPL153C, strain RAD53, stronger effect = lower value 0.115 | locus YPL204W, strain HRR25, stronger effect = lower value 0.13 | locus YPL209C, strain IPL1, stronger effect = lower value 0.232 | [24] 0.108 | locus YPL256C, strain CLN2, stronger effect = lower value 0.147 | locus YPR025C, strain CCL1, stronger effect = lower value 0.248 | locus YPR106W, strain ISR1, stronger effect = lower value 0.586 | locus YPR111W, strain DBF20, stronger effect = lower value 0.715 | [25] 0.163 | strain NNK1, stronger effect = lower value 0.492 | strain TSCII, stronger effect = lower value 0.18

OC1(C(F)(F)F)CC(c2ccccc2)=NN1 (centres undefined)
active: [15] 0.809
inactive: [1] 0.974 | [2] 0.968 | [3] 0.978 | [4] 0.987 | locus YDL134C, strain PPH21, stronger effect = lower value 0.984 | [5] 0.949 | [6] 1 | [7] 0.972 | [8] 1.08 | [9] 0.967 | locus YJL187C, strain SWE1, stronger effect = lower value 1 | [10] 0.991 | [11] 0.915 | [12] 0.843 | [13] 0.961 | [14] 1.03 | [16] 1 | [17] 0.976 | [18] 0.976 | [19] 0.981 | [20] 0.989 | [21] 0.953 | [22] 1 | [23] 0.981 | [24] 1.02 | [25] 0.92
